Rows were chosen to be rich in hits. Some 10% of all compounds tested hit in one or more screens of this group.
HP1b binding inh = HP1-beta chromodomain-methylated histone interaction inhibition; P83916; AlphaScreen HP1-beta / biotin-H3K9me3 peptide binding; Potency, µM (series often up to 114 µM), for the others: at the highest dose activity change, negative = inhibition, usual class: inhibitors; hit rate 0.56% among 390,000; further: nearly all actives have a fitted effect of over 70% in size
Target sequence (P83916 whole entry, looked up): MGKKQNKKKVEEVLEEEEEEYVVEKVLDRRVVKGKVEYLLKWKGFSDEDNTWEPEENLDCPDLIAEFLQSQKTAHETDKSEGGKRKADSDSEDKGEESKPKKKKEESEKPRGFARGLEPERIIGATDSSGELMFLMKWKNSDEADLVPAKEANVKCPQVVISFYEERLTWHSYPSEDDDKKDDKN
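AlphaScreen: HP1-beta (50 nM) preformed 30 min with biotin-H3(1-18)K9me3 peptide (50 nM) in PBS pH 7.4, 0.01% Tween-20. Compound added for 30 min at RT, then streptavidin donor/nickel chelate acceptor beads (10 ug/mL) for 30 min.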
G9a block = G9a (human) methyltransferase inhibition. G9a H3K9 monomethylation, AlphaScreen, 2 h. Potency, µM (doses to about 102 µM), inactives show top-dose activity, negative = inhibition, actives largely listed as inhibitors. hit rate 8.8% among 350,000. Q96KQ7; further: on the % scale 0 is the no-effect control and ±100 the full control effect; nearly all actives have a fitted effect of over 75% in size
Target sequence (Q96KQ7 913-1193 limits assumed): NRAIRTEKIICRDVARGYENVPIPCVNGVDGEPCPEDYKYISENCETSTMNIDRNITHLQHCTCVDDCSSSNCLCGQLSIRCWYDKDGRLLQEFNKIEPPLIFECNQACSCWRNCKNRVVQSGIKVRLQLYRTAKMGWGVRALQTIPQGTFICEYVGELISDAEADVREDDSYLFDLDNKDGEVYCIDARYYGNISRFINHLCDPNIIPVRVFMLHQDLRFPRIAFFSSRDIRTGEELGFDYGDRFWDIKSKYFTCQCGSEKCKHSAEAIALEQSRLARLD
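AlphaScreen detection with an anti-monomethyl H3K9 antibody quantified product after a 2 h room-temperature reaction containing 500 nM biotinylated H3K9 peptide, 20 µM SAM and 20 nM enzyme, which had been preincubated 15 min with compound.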
L3MBTL1 block = inhibitors of human L3MBTL1; Potency, µM (titrated, usually from 57.1 µM), for the others: at the highest dose activity, negative = inhibition, actives largely listed as inhibitors; hit rate 0.66% among 230,000; Q9Y468; AlphaScreen L3MBTL1–H3K9me1 peptide binding; AID 485360; further: on the % scale 0 is the no-effect control and ±100 the full control effect; nearly all actives have a fitted effect of over 60% in size
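Displacement of a biotinylated histone H3(1-15) peptide monomethylated at Lys9 (75 nM) from L3MBTL1 (50 nM) was measured by AlphaScreen after a 30 min room-temperature compound incubation; cefsulodin titration served as intraplate control.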
JMJD2A Tudor inh = blocks the human JMJD2A Tudor domain. O75164. AlphaScreen JMJD2A-Tudor / H3K4me3 peptide binding. Potency, µM (series often up to 114 µM), for inactives: at the highest dose activity change, negative = inhibition, usual class: inhibitors. hit rate 4.4% among 390,000; further: on the % scale 0 is the no-effect control and ±100 the full control effect; nearly all actives have a fitted effect of over 50% in size
GLS inhibitor = glutaminase GLS (human) inhibition. GLS enzymatic activity, qHTS titration. Potency, µM (titrated, usually from 45.5 µM), for inactives: at the top dose activity change, negative = inhibition, usual class: inhibitors. hit rate 0.21% among 410,000; further: on the % scale 0 is the no-effect control and ±100 the full control effect
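hKGA in 45 mM KH2PO4 (pH 8.2), 0.02% Tween-20 with compound, then 1mM L-Glutamine (stock as added) plus glutamate oxidase/HRP/Amplex red coupling mix. Fluorescence read initially and after 30 min at RT; signal change reflects glutamate formation.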
BAZ2B inh = BAZ2B (human) inhibition; Q9UIF8; AlphaScreen BAZ2B-H3K14Ac peptide displacement; Potency, µM (top dose mostly 114 µM), without a hit: at the top dose activity change, negative = inhibition, usual class: inhibitors; hit rate 4.4% among 360,000; AID 504333; further: on the % scale 0 is the no-effect control and ±100 the full control effect; nearly all actives have a fitted effect of over 60% in size
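Complex of BAZ2B and biotin-H3K14Ac (50 nM apiece) forms over 30 min at RT, then faces library compounds up to 110 uM for another 30 min; AlphaScreen beads added, 20 min dark incubation, luminescence read.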
* = called active by the depositor; ? = inconclusive; / = no result given; [ ] = dose if it differs, or a comment. The call rests on the fitted dose curve; in most records, active means well fitted curve in the direction sought with a large enough effect; inconclusive means small, poorly fitted or top-dose-only effect, or another doubt; inactive means no such curve, though single readings can be large; an effect the other way counts as inactive or inconclusive. Potency means the concentration at half of the fitted maximal effect.

SMILES	HP1b binding inh	G9a block	L3MBTL1 block	JMJD2A Tudor inh	GLS inhibitor	BAZ2B inh
COc1ccc(COc2cc(-c3cccc(OC)c3)nc3ccc(NC(=O)c4ccc(OC)cc4)cc23)cc1	36%	-2%[59 µM]	-5%	-13%	1%	-4%
Cc1cccc(Nc2nc(-c3ccccn3)cs2)n1	43%	?	4%[11.4 µM]	?	-1%	20µM*
CCOC(=O)c1cc(S(=O)(=O)N2CCN(c3ccccc3F)CC2)[nH]n1	11%[57 µM]	16µM*	/	-30%	0%	?
N#Cc1c(-c2ccccc2)cc(-c2ccccc2)nc1SCC(O)CS(=O)(=O)Cc1ccc(Cl)cc1 (stereo not given)	?	1.8µM*	/	?	1%	-14%
Cc1oc(-c2ccccc2)nc1C(=O)O	23%	/	15%	-7%	2%	-15%
COc1cccc(-c2nc(CCl)cs2)c1OC	60%	22µM*	-3%	50µM*	5%	?
O=C(/C=C/c1ccccc1)OC1CC(O)C2(O)C=CO[C@@H](OC3OC(CO)C(O)C(O)C3O)C12 (stereo not given in full)	/	-15%[2.33 µM]	/	/	/	/
CCCCNc1cc(NC(C)=O)cc2cc(OC)c(OC)cc12	-15%	45µM*	-9%	?	-2%	-36%
COc1ccc(C(=O)Nc2cc([N+](=O)[O-])ccc2N2CCCC2)cc1	9%	?	-5%	-14%	-12%	-31%
COc1ccccc1CN1COc2ccc3c(oc(=O)c4ccccc43)c2C1	21%	0.79µM*	/	?	23%	5µM*
O=C1C([N+](=O)[O-])=C(O)c2cccc3cccc1c23	/	1.3µM*	/	/	/	45µM*
C#CCOc1ccc(C2C(C(=O)OC)=C(C)NC3=C2C(=O)c2ccccc23)cc1OCC (stereo not given)	?	11µM*	/	25µM*	7%	22µM*
CCC(Sc1nnc2c3ccccc3n(C)c2n1)C(=O)Nc1nnc(C(C)C)s1 (stereo not given)	24%	3%[59 µM]	/	-3%	-11%	2%
Cc1ccc(-c2cc(C(=O)NN3CCOCC3)c3cc(Br)ccc3n2)o1	17%	?	-5%	-13%	2%	-33%
CC1CCN(C(=O)CN2c3ccc(Br)cc3-c3ccccc3S2(=O)=O)CC1	39%	0%[59 µM]	/	-24%	-2%	-16%
Cc1c(C#N)c(O)[nH]c(=O)c1N=Nc1ccc(Br)cc1C(=O)O	-5%[57 µM]	45µM*	/	?	0%	?
CCn1c(CNC(=O)c2ccc(OC)cc2)nnc1SCC(=O)Nc1ccccc1	23%	-2%[59 µM]	/	-15%	-11%	-6%
C[C@H](NC(=O)c1ccccc1)C(=O)Nc1nc(-c2ccccn2)cs1	36%	-3%	/	79µM*	5%	14µM*
O=C(Cc1csc(N2CCOCC2)n1)N/N=C/c1ccc(O)c(O)c1O	16µM*	3.5µM*	-16%	10µM*	?	/
O=c1c2c3n(c(=S)nc2[nH]n1-c1ccccc1)CCCCC3	17%	50µM*	/	-14%	7%	?
COc1ccc(NC(C)=O)cc1S(=O)(=O)Nc1ccc(OCc2ccccc2)cc1	-6%	45µM*	/	?	?	?
O=c1cc(CN2CCOCC2)c2ccc(O)c(O)c2o1	42%	7.9µM*	/	?	16%	-9%
O=c1c2ccccc2nnn1CSc1nnc(Nc2ccccc2)s1	24%	45µM*	4%	1%	-8%	-4%
O=S(=O)(O)c1ccc(SCc2ccccc2)nc1	24%	/	/	89µM*	-24%	/
CCOC(=O)c1ccc2nc(C)cc(Nc3ccc(OC(C)C)cc3)c2c1	27%	-39%[59 µM]	/	-16%	12%	-13%
SMILES	HP1b binding inh	G9a block	L3MBTL1 block	JMJD2A Tudor inh	GLS inhibitor	BAZ2B inh
Cc1cc(S(=O)(=O)NC2CCCCC2)ccc1OCC(=O)NCc1ccccn1	21%	10%[59 µM]	-6%	28µM*	4%	-27%
Cc1[nH]nc2c1C(c1ccc(Cl)cc1)C(C#N)=C(N)O2 (stereo not given)	25%	?	?	-7%	19%	-4%
COc1cccc(CNC(=O)CCc2nnc3n(C)c(=O)c4sccc4n23)c1	25%	-4%[59 µM]	/	-2%	-10%	7%
CCN(CC)CCNC(=O)c1ccc2c(=O)n(C3CCCC3)c(=S)[nH]c2c1	4%	20µM*	0%	-36%	-4%	?
C/C(=N\NC(=O)CSc1nc2ccccc2o1)c1ccc(O)cc1	19%	16µM*	-2%	-15%	?	-19%
O=C(Nc1ccc(Cl)cc1)N(CCCN1CCOCC1)Cc1cccs1	17%	9%	/	-28%	9%	-4%
COC(=O)c1ccc(NC(=O)CC2C(=O)N(c3cccc(OC)c3)C(=O)N2Cc2cccc(OC)c2)cc1 (stereo not given)	22%	-7%[59 µM]	/	-10%	-16%	-17%
O=C(O)c1ccc(Nc2nc(-c3ccccc3)nc3ccccc23)cc1	31%	?	/	40µM*	58%	5%
O=c1c(-c2ccco2)[n+]([O-])c2ccccc2n1OCc1ccccc1	?	6.3µM*	/	50µM*	2%	29%
COc1ccc(C2C(C(=O)C(C)(C)C)=C(O)C(=O)N2Cc2ccccc2)cc1 (stereo not given)	15%	-13%[59 µM]	5%	-26%	16%	-3%
COc1cccc(OC)c1OCC(O)CN1CCN(c2ccccc2F)CC1 (stereo not given)	63%	28%[2.33 µM]	/	-2%	6%	1%
Cc1ccc(OCc2cc(=O)n3cc(C)sc3n2)c(C)c1	49%	10%[59 µM]	/	6%	1%	-3%
O=C(c1ccc(F)cc1F)N1CCC(c2nc(-c3ccc(S(=O)(=O)N4CCCC4)cc3)no2)CC1	39%	0%[59 µM]	/	-11%	0%	0%
CCOc1ccc(C2CC(=O)N(c3cccc(F)c3)C3=C2C(=O)OC3)cc1 (stereo not given)	31%	13%[59 µM]	/	-18%	-9%	-27%
N[C@@H](Cc1cc(I)c(Oc2ccc(O)cc2)c(I)c1)C(=O)O	/	25%[59 µM]	/	/	/	/
c1ccc(-c2cc(-c3ccccc3)c3c(n2)-c2ccccc2OC3)cc1	50%	26%[59 µM]	/	41%	23%	-2%
O=C(c1ccc([N+](=O)[O-])s1)N1CCN(c2ncccn2)CC1	/	/	/	/	0%	/
CCCCc1c(C)nc2ccccc2c1SCCC(=O)O	20%	50µM*	-10%	-16%	-7%	?
O=C(CN1CCC(Cc2ccccc2)CC1)N1CCc2ccccc2C1	?	22µM*	-4%	?	10%	50µM*
